According to PubChem BioAssay:

test system: Fibrinogen (Alexa647-labelled); test: Alexa647-fibrinogen binding to printed small molecules – biochemical, small-molecule microarray, 635/667 nm fluorescence, artefact control for SMM control-protein annotation, profiling panel (AID 1131); settings: fibrinogen-A647 binding fluorescence, higher = more signal;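 further: z-score merges 667 nm fluorescence with per-spot signal-to-noise over triplicate slides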

Structure (SMILES) | composite z-score
Cc1ccc(S[C@]2(C(=O)NCCCN(C)C)CC(=O)N(C3CCCCC3)[C@@H]2c2ccc(CO)cc2I)cc1 | -1.32
O=C1C2C=CC(C(O)C#Cc3ccccc3)N(Nc3ccccc3)C2C(=O)N1c1ccccc1 (stereo unspecified) | 0.941
O=C1NC(=O)C2C1C=CC(C(O)C=Cc1ccc([N+](=O)[O-])cc1)N2Nc1ccccn1 (stereo unspecified) | 0.123
Cc1ccc(S(=O)(=O)N[C@H]2COC(=O)CC=C[C@H](C)COC(=O)N[C@@H](C)C(=O)CC=C[C@@H]2C)cc1 | -0.446
Cc1ccc(N2C(=O)c3ccccc3[C@](C)(C(=O)NCC(C)C)[C@@H]2c2ccc(CO)cc2)nc1 | -1.43
O=C1C2C=CC(C(O)c3ccccc3)N(n3cnnc3)C2C(=O)N1Cc1ccccc1 (stereo unspecified) | 0.249
COc1cc([C@@H]2N[C@H](C(=O)O)Cc3c2[nH]c2ccccc32)cc(OC)c1OC | 0.514
C=CCNC(=O)[C@H]1[C@@H]2C(=O)O[C@@H](c3ccccc3)[C@@H](c3ccccc3)N2[C@@H](c2ccc(O)cc2)[C@]12C(=O)Nc1ccc(C#CCNC(N)=O)cc12 | -1.04
CCC#CCN(Cc1ccccc1Br)[C@H](/C=C/c1ccccc1)[C@@H](O)Cc1ccccc1 | -0.58
CCCC=C(CCC)[C@@H](NC(=O)c1ccccc1)c1ccccc1 | -0.602
CO[C@H]1O[C@H](CO)[C@@H](OC(=O)CCc2ccccc2)[C@@H]2OC(=O)[C@H](Cc3cccc(Br)c3)C/C=C/C[C@@H](Cc3cccc(Br)c3)C(=O)O[C@@H]12 | 0.0162
C=CCC(OC(C)=O)[C@@H]1[C@@H](N(Cc2cccc3ccccc23)C(=O)c2ccc(C)cc2)c2cc(OCCCO)ccc2N1C(=O)c1ccc(-c2ccccc2)cc1 (stereo partly specified) | -0.5
Cc1ccc(N2C(=O)c3ccccc3[C@](C)(C(=O)O)[C@@H]2c2ccc(CO)cc2)nc1 | -0.912
C[C@@H]1CC[C@H]2C(=O)N3[C@@H](CC[C@@H](C)[C@@H]3c3cccc(N4CCOCC4)c3)C(=O)N2[C@H]1c1cccc(N2CCOCC2)c1 | 0.815
Cc1ccc(S[C@]2(C(=O)NCCN3CCOCC3)CC(=O)N(C3Cc4ccccc4C3)[C@@H]2c2ccc(CO)cc2I)cc1 | 0.0025
N#Cc1ccc(NN2C(C(O)c3ccc(I)cc3)C=CC3C(=O)N(c4ccccc4)C(=O)C32)cc1 (stereo unspecified) | 0.945
CCOC(=O)[C@H]1C/C=C/C[C@H](C(=O)OCC)C(=O)O[C@H]2[C@@H](OC)O[C@H](CO)[C@@H](OC(=O)Nc3ccc(Br)cc3)[C@@H]2OC1=O | 0.708
C[C@@H]1C=CCC(=O)OC[C@H]2O[C@@H](C=C[C@@H]2O)[C@H](C)C=CCC(=O)OC[C@H]2O[C@H]1C=C[C@@H]2O | -0.282

Structure (SMILES) | composite z-score
CO[C@@H]1COC(=O)[C@H](C)NC(=O)CC=C[C@@H](C)[C@H](NS(=O)(=O)c2ccc(C)cc2)COC(=O)CC=C[C@@H]1C | -0.412
C=C(CCCC)/C(=C/C[C@@H](OC(=O)c1ccncc1)c1cccc(OCCO)c1)c1cc(C(=O)OC)ccc1OC | 0.939
[N-]=[N+]=NCc1ccccc1C[C@]1(C(N)=O)N=C(c2ccc(OCCCO)cc2)O[C@H]1c1ccccc1CN=[N+]=[N-] | 0.98
CCCCO[C@H]1C[C@H]2C(Br)=C[C@@]1(CO)C(=O)[C@]21CO1 | -0.46
CC(C)N1CC=CC23O[C@@H]4/C=C\CCCOC(=O)C4[C@H]2C(=O)N(CCCCCO)[C@@H]3C1=O (stereo partly specified) | -3.13
CO[C@@H]1COC(=O)[C@H](C)NC(=O)CC=C[C@@H](C)[C@H](OC)COC(=O)[C@H](C)NC(=O)CC=C[C@H]1C | 0.38
CCOC(=O)C[C@H]1[C@H](OC(=O)Cc2ccc3c(c2)OCO3)[C@@H](NC(=O)c2ccc3ccccc3c2)c2cc(OCCCO)ccc2N1C(=O)Cc1ccc(OC)cc1 | 0.561
CCCN1C(=O)[C@@]2(CCS(=O)(=O)c3ccccc3)N=C(c3ccc(OCCCO)cc3)O[C@H]2c2ccccc21 | 0.762
CCCC[C@@H]1C[C@H]1[C@@H](NC(=O)c1cccs1)c1ccc(Cl)cc1 | -1.26
C[C@H]1COC(=O)[C@@H]2CCCN2C(=O)[C@@H](C)COC(=O)[C@@H]2CCCN2C1=O | -0.135
[N-]=[N+]=NCc1ccccc1C[C@@]1(C(=O)O)N=C(c2ccc(OCCCO)cc2)O[C@@H]1c1ccccc1N=[N+]=[N-] | 1.02
O=C1C2C=CC(C(O)C(c3ccccc3)c3ccccc3)N(Nc3ccc([N+](=O)[O-])cc3)C2C(=O)N1c1ccccc1 (stereo unspecified) | 0.953
CO[C@H]1COC(=O)[C@H](CCSC)NC(=O)CC=C[C@@H](C)COC(=O)[C@@H](OCc2ccccc2)C=C[C@@H]1C | -1.22
CCC(=O)[C@]12O[C@@]3([C@@H]4C(=O)OCC[C@@H]41)N(Cc1ccccc1)C(C)=C(C(=O)OC)[C@@H](c1ccccc1)N3C2=O | -1.35
COC(=O)[C@@]1(Cc2ccc(OC)cc2)[C@H]2c3cc(C(=O)N(C)C)n(CCc4ccc(OC)c(Br)c4)c3C[C@H]2CN1C(=O)c1ccccc1 | 0.891
C#CCCCON=C1C[C@@H](O)[C@@H](O)[C@@H]2[C@@H]3C(=O)N(Cc4ccc5c(c4)OCO5)C(=O)[C@@H]3CC[C@H]12 | 0.573
COC(=O)c1c(CC[C@@H](CO)NC(=O)N[C@H](Cn2cc(-c3cncn3C)nn2)C(C)C)oc(C(C)=O)c1C(=O)OC | -0.0397
CCOC(=O)C1=CC[C@@H](c2ccc(-c3ccc(OCc4ccccc4)cc3)c(OC)c2)N(S(=O)(=O)c2ccc(C)cc2)[C@H]1c1ccccc1 | 0.978
